Compound activity as filed in PubChem.
Shown are actives, neighbours in structure and some others; about 1.6% of the full set was active somewhere.
KCNQ2 pot = KCNQ2 (rat) channel potentiation; O88943; CHO-K1 KCNQ2, FluxOR thallium flux fluorescence; hits give high values; B-score at 10 µM; 0.54% of 310,000 active; AID 2239;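 active = fluorescence ratio B-score at least 3 SD of library B-scores, with initial fluorescence B-score within 3 of them, cut at about 5.3 in these data; same plate scores as AID 2156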;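 also: B-score of peak minus minimum over baseline fluorescence ratio after K+ and Tl+ stimulus; positive B-score means potentiation of KCNQ2 with more thallium influx and brighter signal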
Target sequence (O88943 whole entry, looked up): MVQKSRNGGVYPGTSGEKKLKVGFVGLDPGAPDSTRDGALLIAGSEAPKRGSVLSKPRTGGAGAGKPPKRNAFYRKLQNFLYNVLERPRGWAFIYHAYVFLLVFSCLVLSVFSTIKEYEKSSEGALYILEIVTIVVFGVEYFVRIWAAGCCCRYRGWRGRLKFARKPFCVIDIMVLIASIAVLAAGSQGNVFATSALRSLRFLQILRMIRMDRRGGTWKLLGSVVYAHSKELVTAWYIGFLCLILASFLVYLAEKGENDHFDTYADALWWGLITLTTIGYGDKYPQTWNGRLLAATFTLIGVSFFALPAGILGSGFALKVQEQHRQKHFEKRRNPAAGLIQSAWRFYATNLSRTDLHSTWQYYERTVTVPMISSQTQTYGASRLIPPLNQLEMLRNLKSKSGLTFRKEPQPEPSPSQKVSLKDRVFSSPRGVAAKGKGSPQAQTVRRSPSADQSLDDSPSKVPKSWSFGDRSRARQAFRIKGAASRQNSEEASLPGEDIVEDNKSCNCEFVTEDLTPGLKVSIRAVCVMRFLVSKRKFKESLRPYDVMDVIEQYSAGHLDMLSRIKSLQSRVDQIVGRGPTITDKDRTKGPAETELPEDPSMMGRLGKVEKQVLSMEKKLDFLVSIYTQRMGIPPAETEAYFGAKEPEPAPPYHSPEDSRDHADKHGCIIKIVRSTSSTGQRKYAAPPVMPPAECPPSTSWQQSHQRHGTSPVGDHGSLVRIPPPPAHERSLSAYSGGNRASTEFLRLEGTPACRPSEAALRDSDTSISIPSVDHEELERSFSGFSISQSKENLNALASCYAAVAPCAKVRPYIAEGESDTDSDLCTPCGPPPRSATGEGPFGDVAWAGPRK
KCNQ2 block = blocks the rat KCNQ2 potassium channel. 1.1% of 310,000 active. CHO-K1 KCNQ2, FluxOR thallium flux, 20 min; hits give low values. B-score at 10 µM;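 active = fluorescence ratio B-score at most minus 3 library SDs, with starting brightness B-score within 2 library SDs, cut at about -5.5 in these data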
Of the large screens only hits and unclear results are named; the others gave an inactive call.

CCCCC(=Nc1ccccc1OC)C1=C(O)CC(c2ccccc2)CC1=O (configuration not stated)	KCNQ2 block -6.48
COc1cccc(-c2nc(N3CCN(C)CC3)c3ccccc3n2)c1O	none (no result: KCNQ2 pot)
COc1ccc(Cn2c(/C=C/c3ccccc3)nc3ccccc32)cc1	none (no result: KCNQ2 pot)
Cc1nc(SCC(=O)N2CCN(c3ccccc3)CC2)n[nH]1	none (no result: KCNQ2 pot)
CCOC(=O)CNc1c(-c2ccc(O)cc2)nc2ccccn12	none (no result: KCNQ2 pot)
CC(C)c1nnc(NC(=O)C2CCN(C(=O)Nc3ccc(Cl)cc3)CC2)s1	none
O=C(CCN1CCc2ccccc21)c1ccc2c(c1)OCCO2	none
Cc1cc(C)c(C(=O)NC2CCCc3c2cnn3-c2cccc(C)c2C)o1 (configuration not stated)	KCNQ2 block -6.6
Cc1ccc(NS(=O)(=O)c2ccc(-c3cnc(C4CC4)o3)cc2)cc1	none (no result: KCNQ2 pot)
COc1ccc(-c2cc(C(=O)NNC(=O)c3csc(N4CCOCC4)n3)c3ccccc3n2)cc1OC	none
O=C(Cc1c(F)cccc1Cl)N(Cc1ccccc1)c1ccccn1	none
COc1cccc(CNC(=O)CCCc2cn(C)c3ccccc23)c1	none (no result: KCNQ2 pot)
N#Cc1nc(-c2cccc3ccccc23)oc1NCCN1CCCCC1	KCNQ2 block -7.9
CN(Cc1ccccc1)C(=O)COC(=O)c1ccc(=O)n(Cc2ccccc2)n1	none
O=Nc1c(O)n(Cc2cccc(Cl)c2)c2ccccc12	none (no result: KCNQ2 pot)
O=C(CCc1cn2ccccc2n1)NC1CCCc2c1cnn2-c1ccccc1F (configuration not stated)	none (no result: KCNQ2 pot)
CCOc1ccc(S(=O)(=O)N2CCN(C(=O)c3ccccc3Cc3ccccc3)CC2)cc1	none
O=C(OC(C(=O)Nc1cc(Cl)cc(Cl)c1)c1ccccc1)C1=COCCO1 (configuration not stated)	none (no result: KCNQ2 pot)
O=c1c2cnn(-c3ccccc3)c2nc(-c2cccs2)n1-c1cccc(Cl)c1	KCNQ2 block -7.5
O=C(c1cccc(COc2ccc(Cl)cc2Cl)c1)N1CCN(c2ccccn2)CC1	none (no result: KCNQ2 pot)
CC1(C)CC2CC(C)(CN2C(=S)Nc2ccccc2)C1 (configuration not stated)	none (no result: KCNQ2 pot)
Cc1c(C)n(C)c2ccc(C(=O)N3CCN(c4ccccc4)CC3)cc12	none (no result: KCNQ2 pot)
CC1(C)C2CCC1(C)C(OC(=O)C[n+]1ccccc1)C2 (configuration not stated)	none (no result: KCNQ2 pot)
COc1cc(-c2nc3ccc(C)cn3c2NCc2ccccc2)ccc1SC1CCCCC1	none (no result: KCNQ2 pot)
c1ccc(-c2csc3ncnc(N4CCOCC4)c23)cc1	none (no result: KCNQ2 pot)
Cc1ccc2c(C)c(C(=O)N3CCC(O)(c4ccccc4)CC3)oc2c1C	KCNQ2 block -5.9
O=C(c1cc(-c2ccc(Br)cc2)nc2ccccc12)N1CCC1	KCNQ2 block -6.4
C[C@@H](C(=O)NCCc1ccccc1)N1C(=O)N2CCc3c([nH]c4ccccc34)[C@@]2(C)C1=O	KCNQ2 block -9.1
O=C(Nc1ccccc1N1CCCC1)c1cc(Cl)ccc1Cl	KCNQ2 block -5.7
COc1cccc(C2c3c(oc4ccc(Cl)cc4c3=O)C(=O)N2c2cc(C)on2)c1OC (configuration not stated)	KCNQ2 block -7.2
COc1cc(C(=O)Nc2nc(-c3cccs3)cs2)cc(OC)c1OC	KCNQ2 block -7.1
FC(F)(F)c1ccc(C2[C@H]3CN(Cc4cccnc4)[C@H](c4ccccc4)C34CC2(c2cccnc2)C4)cc1 (some centres not stated)	KCNQ2 block -7.17
O=C(NCC(c1cccs1)N1CCc2ccccc21)c1ccccc1 (configuration not stated)	none (no result: KCNQ2 pot)
CC1Oc2cc3oc4c(O)c5c(cc4c(=O)c3c(O)c2C1(C)C)C=CC(C)(C)O5 (configuration not stated)	none (no result: KCNQ2 pot)
CC1(C)C2CCC1(CS(=O)(=O)NCc1ccc(Cl)cc1Cl)C(=O)C2 (configuration not stated)	KCNQ2 block -5.88
CCOc1ccc(OCC)c(NC(=O)CN2CCN(c3cc(C)ccc3C)CC2)c1	KCNQ2 block -5.6
CCc1ccc2c(CN3CCN(Cc4ccccc4)CC3)cc(=O)oc2c1	none (no result: KCNQ2 pot)
Oc1ccc2ccccc2c1CN1CCN(C/C=C/c2ccccc2)CC1	none
CC1(C)CC(=O)C(C2=NC3(CCCCCC3)Cc3ccccc32)=C(O)C1	KCNQ2 block -5.76
CCOC(=O)C1(CCc2ccccc2)CCN(Cc2ccc(C(=O)OC)cc2)CC1	KCNQ2 block -5.7
CC(C)C1Cc2c(sc(NC(=S)NC(=O)c3ccccc3)c2C#N)CO1 (configuration not stated)	none
CCC(=O)NC(C)C(c1cccs1)N1CCN(c2ccccc2)CC1 (configuration not stated)	none
CCCC[C@@H]1C[C@H]1[C@@H](NC(=O)c1ccco1)c1ccccc1C(F)(F)F	none (no result: KCNQ2 pot)
CC(=O)c1cccc(NC(=O)C(OC(=O)c2cccc(S(=O)(=O)N(C)c3ccccc3)c2)c2ccccc2)c1 (configuration not stated)	KCNQ2 block -5.5
CN1CCN(CC(=O)N2c3ccccc3C(C)(c3ccc(Cl)cc3)CC2(C)C)CC1 (configuration not stated)	none
CCCCn1c(-c2cccs2)nc2oc3ccccc3c(=O)c2c1=O	none
O=S(=O)(c1ccccc1)N1CCN=C1SCc1c(F)cccc1Cl	KCNQ2 block -6.31
O=C(Nc1ccc2c(c1)OCO2)C(c1ccccc1)N1CCCCC1 (configuration not stated)	none (no result: KCNQ2 pot)
O=C(COC(=O)CCS(=O)(=O)c1ccccc1)NC(=O)c1ccc(OC(F)F)cc1	none
CCN1CCN(C(=O)c2cc(-c3cccnc3)nc3ccc(Br)cc23)CC1	KCNQ2 block -8.3
CCCCNC(=O)CCSc1ccc(C)cc1	none (no result: KCNQ2 pot)
N#Cc1ccc(COC(=O)c2ccc(N3CCCC3)c([N+](=O)[O-])c2)cc1	KCNQ2 block -6.81
CN(CC(=O)Nc1ccc(F)c(F)c1F)C(=O)c1ccc(-n2cncn2)c([N+](=O)[O-])c1	none
Cc1cc(C)n(C(=O)N(c2ccccc2)c2ccccc2)n1	none (no result: KCNQ2 pot)
COc1ccc([N+](=O)[O-])cc1N(CC(=O)NCCCOC(C)C)S(C)(=O)=O	none
CCOc1cc(NC(=S)Nc2ccccc2OC)c(OCC)cc1NC(=O)c1ccccc1C	KCNQ2 block -5.7
C/C(=C\C(=O)c1ccc(Br)cc1)Nc1cccc(Cl)c1	KCNQ2 block -6.19
CN(CC(O)COc1ccccc1F)C1CCCCC1 (configuration not stated)	none
O=C(NCc1cccs1)C12CC3CC(CC(C3)C1)C2	none
CSCCC(NS(=O)(=O)c1cccs1)C(=O)NCc1ccc(C)cc1 (configuration not stated)	KCNQ2 pot 9.6
O=C1NC(NS(=O)(=O)c2ccccc2)(C(F)(F)F)C(=O)N1c1cccc(Cl)c1 (configuration not stated)	none (no result: KCNQ2 pot)
c1ccc(N/N=C(\Cc2ncc[nH]2)c2ccccc2)cc1	none (no result: KCNQ2 pot)
Oc1ccc(NCc2cccc(OCc3ccc(F)cc3)c2)cc1	KCNQ2 block -5.85
O=C(NCC(c1ccco1)N1CCc2ccccc2C1)c1ccc(F)cc1 (configuration not stated)	KCNQ2 block -5.7
COc1ccccc1CNCc1ccc(C)cc1	none (no result: KCNQ2 pot)
Cc1nc2ccccc2c(=O)n1CCc1ccc(O)cc1	none
COc1cccc(-c2nc(NCCN3CCOCC3)c3ccccc3n2)c1O	none (no result: KCNQ2 pot)
COc1ccccc1OCC(=O)NCC1CCCN(Cc2cnn(C(C)C)c2)C1 (configuration not stated)	none
O=C(c1cccnc1)N1N=C(C2CC2)CC1(O)C(F)(F)F (configuration not stated)	none
O=C(Nc1ccc2c(c1)CCC2)c1cccc(F)c1	KCNQ2 pot 7.3
O=C(c1ccc(C(F)(F)F)cc1)C1CCCN(C(=O)CN2CCCC2=O)C1 (configuration not stated)	none
Cc1[nH]c2ccccc2c1C(=O)C(=O)N1CCCc2ccccc21	none (no result: KCNQ2 pot)
O=C(COC(=O)c1cccc([N+](=O)[O-])c1)c1ccc2c(c1)OCO2	none (no result: KCNQ2 pot)
